Inconclusive results are not listed. Entries that show only a call come without a potency. Calls of active or inactive are those of the source. Calls come from the whole dose curve; as a rule, active = well fitted curve in the direction sought with a large enough effect; inconclusive = small, poorly fitted or top-dose-only effect, or another doubt; inactive = no such curve, though single readings can be large; an effect the other way counts as inactive or inconclusive.
Key:
[1] = biological target: Aldehyde dehydrogenase, mitochondrial (Homo sapiens) (UniProt P05091); experiment: qHTS for Inhibitors of the Aldehyde Dehydrogenase Family (ALDH2) Primary screen (AID 2061308); note: nearly all actives have a fitted effect of over 55% in size
[2] = biological target: Retinaldehyde dehydrogenase 3 (Homo sapiens) (UniProt P47895); experiment: qHTS for Inhibitors of the Aldehyde Dehydrogenase Family (ALDH1A3) Primary screen (AID 2061315)

| Structure (SMILES) | Potency [1] | Potency [2] |
| --- | --- | --- |
| N#Cc1cc(CN2CCC(Nc3ncnc4sc(Cl)cc34)CC2)ccc1F | inactive | inactive |
| Clc1ccc(CN[C@H]2CCN(c3ncc(Br)cn3)C2)c(Cl)c1 | inactive | inactive |
| COc1ccc(/C=C/C(=O)O[C@@H]2[C@@H](O[C@@H]3O[C@H](CO)[C@@H](O)[C@H](O)[C@H]3O)[C@@H](O)[C@H](O[C@H]3C4C=CO[C@@H](O[C@@H]5O[C@H](CO)[C@@H](O)[C@H](O)[C@H]5O)C4[C@@]4(CO)O[C@@H]34)O[C@H]2C)cc1 (stereo not given in full) | inactive | inactive |
| O=C(/C=C/c1ccc(O)cc1)OC[C@H]1O[C@@H](OC(=O)/C=C/c2ccccc2)[C@H](O)[C@@H](O)[C@@H]1O | inactive | inactive |
| C[C@]1(O)CC[C@@H]2C(C(=O)O)=CO[C@@H](O[C@@H]3O[C@H](CO)[C@@H](O)[C@H](O)[C@H]3O)[C@@H]21 | inactive | inactive |
| C=C1CCC[C@]2(C)CC/C(=C(/CO)C(=O)OC)C[C@@H]12 | inactive | inactive |
| CC1(C)O[C@H]2CC(=O)OC[C@]23[C@H]2CC[C@@]4(C)[C@H](c5ccoc5)OC(=O)[C@H]5O[C@]54[C@]2(C)C(=O)C[C@@H]13 | inactive | inactive |
| CC1(C)C(=O)N2c3ccccc3C(O)(CC(C(=O)O)n3cnc4ccccc4c3=O)C2N1O (stereo not given) | inactive | inactive |
| C=C1C(=O)O[C@H]2[C@H]1[C@@H](OC(=O)C(C)CO)C[C@@]1(C)[C@H](O)CCC(=O)[C@H]21 (stereo not given in full) | inactive | inactive |
| C[C@H]1CC[C@@]2(OC1)O[C@H]1CC3C4CC=C5C[C@H](O)C[C@@H](O[C@@H]6O[C@@H](C)[C@H](O)[C@@H](O)[C@H]6O[C@@H]6O[C@@H](C)[C@H](O)[C@@H](O)[C@H]6O)[C@]5(C)C4CC[C@]3(C)[C@H]1[C@@H]2C (stereo not given in full) | inactive | inactive |
